Results as given in PubChem BioAssay AID493131 (Broad Institute, 2011).
In all, about 340,000 compounds went through this assay and about 3,300 (0.97%) were called active.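 How the source made its calls: active means mean activation above about 17%, with every replicate also reaching it (limit read from the data, passing the limit was not always enough); inconclusive means only one of the two conditions met; inactive means the rest.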 The full list was thinned out, with actives kept by preference.

target: Protein FosB (Mus musculus) (UniProt P13346); assay: activators of delta FosB homodimer, primary screen, biochemical, fluorescence polarization, TAMRA-CDK5 oligo, single point (AID 493131); details: purified delta FosB, at 25 µM, active compounds read high, percent of positive-control signal above neutral wells;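 further: fluorescence polarization rise as delta FosB binds a TAMRA Cdk5 AP-1 oligo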
Sequence (P13346 whole entry, looked up): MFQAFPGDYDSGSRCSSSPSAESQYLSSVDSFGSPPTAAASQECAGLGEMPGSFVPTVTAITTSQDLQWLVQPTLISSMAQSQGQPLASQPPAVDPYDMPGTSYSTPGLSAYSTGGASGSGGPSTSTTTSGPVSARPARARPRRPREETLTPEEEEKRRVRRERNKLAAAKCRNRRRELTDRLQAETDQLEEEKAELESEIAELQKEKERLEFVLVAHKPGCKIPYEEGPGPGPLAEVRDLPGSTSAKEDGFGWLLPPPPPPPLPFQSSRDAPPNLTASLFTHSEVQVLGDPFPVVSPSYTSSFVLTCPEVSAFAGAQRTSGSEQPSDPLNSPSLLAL

Row | SMILES | activation
1 | Cc1nnnn1/C(=C\c1ccccc1)C(=O)OCC(=O)N1CC2(C)CC1CC(C)(C)C2 (configuration not stated) | -16.8% (inactive)
2 | O=C(/C=C/c1ccc(F)cc1)NCCNC(=O)/C=C/c1ccc(F)cc1 | 53.1% (active)
3 | Cc1nn(CC(=O)Nc2ccc(F)cc2)c(=O)c2ccccc12 | 0.886% (inactive)
4 | COc1ccc(-n2cnc3cc(NCc4ccco4)ccc32)cc1 | -0.508% (inactive)
5 | COc1ccc(C(CNC(=O)c2cccc(S(=O)(=O)Nc3ccc(Br)cc3)c2)N(C)C)cc1 (configuration not stated) | 14% (inactive)
6 | O=C(/C=C/c1ccc(F)cc1)NC(=S)NNC(=O)c1cccnc1 | -8.6% (inactive)
7 | Cn1ncc2c(NNC(=O)Cc3cccc4ccccc34)ncnc21 | 2.75% (inactive)
8 | CCCCCCCCCCOC(=O)Cn1c(COc2cccc(OC)c2)[n+](C)c2ccccc21 | 28.7% (active)
9 | COc1ccc2c(c1)c(C(=O)N/N=C/c1cccs1)c(C)n2C | -3.67% (inactive)
10 | N#Cc1ccccc1S(=O)(=O)N1CCN(C(=O)c2cc(-c3ccccc3)nn2-c2ccccc2)CC1 | 1.25% (inactive)
11 | Cc1ccc(C(C)C)c(OCCSc2nc3ccccc3n2CC(=O)O)c1 | -20.9% (inactive)
12 | Oc1c(C(c2ccco2)N2CCC3(CC2)OCCO3)sc2ncnn12 (configuration not stated) | -7.56% (inactive)
13 | O=C(Cc1ccccc1)Nc1cccc(C(=O)N/N=C/c2ccco2)c1 | -7.68% (inactive)
14 | CC1(C)CC(=O)CC2(C1)NCC(c1ccccc1Cl)c1c2[nH]c2ccccc12 (configuration not stated) | -13.7% (inactive)
15 | COc1ccc(NS(=O)(=O)c2ccc(NC(=O)c3ccc(N(C)S(C)(=O)=O)cc3)cc2)cc1 | 43.3% (active)
16 | Cc1cc(OCC(=O)N(C)c2c(N)n(Cc3ccccc3)c(=O)[nH]c2=O)c(C(C)C)cc1Cl | 30.7% (active)
17 | COc1ccc(C(=O)Nc2ccccc2C(=O)N2CCN(c3ccccc3)CC2)cc1 | -0.701% (inactive)
18 | N#CC(C#N)=CN=c1ccn(Cc2ccc(Cl)cc2Cl)cc1 | -0.0405% (inactive)
19 | CCN(CC)CCOc1ccc2c(c1)C(=NNC(=O)c1ccccn1)c1cc(OCCN(CC)CC)ccc1-2 | 79.1% (active)
20 | Cc1oc(CC(C)C)c(CN2CCCC2)c1C(=O)O | 4.27% (inactive)
21 | Cc1ccccc1Nc1nc(N)nc(COC(=O)CCC(=O)c2ccc(F)cc2)n1 | -1.04% (inactive)
22 | COc1ccc(C(=O)Nc2c(N)nc(SCC(=O)Nc3ccc(C(C)=O)cc3)[nH]c2=O)cc1 | 22% (active)
23 | Cc1cc(NC(=O)CSc2nnc(-c3ccco3)n2N)no1 | 2.33% (inactive)

Row | SMILES | activation
24 | c1ccc(C2=Nc3cccc4cccc(c34)N2)cc1 | 28.1% (active)
25 | Cc1cc(=O)[nH]c2nnnn12 | -4.86% (inactive)
26 | COc1ccc(OC)c(NC(=O)Cn2c(=O)oc3ccccc32)c1 | -3.42% (inactive)
27 | O=C(Nc1c[nH]c(=O)[nH]c1=O)OCc1ccccc1 | 1.77% (inactive)
28 | CC(=O)Nc1ccc(S(=O)(=O)N2CCC(NC(=O)c3ccccc3)CC2)cc1 | 3.46% (inactive)
29 | COc1ccc(C(=O)N(C)Cc2ccc(OC)c(OC)c2OC)cc1S(=O)(=O)N1CCOCC1 | -8.82% (inactive)
30 | COc1ccc(-n2c(SCC(=O)Nc3sc4c(c3C#N)CCCC4)nnc2-c2ccc(O)cc2)cc1 | 23.1% (active)
31 | COc1ccc(OC)c(NC(=O)C2CCCN2S(=O)(=O)c2cccc3nsnc23)c1 (configuration not stated) | -12.4% (inactive)
32 | COc1cccc(CNC(=O)c2n[nH]c3ccccc23)c1 | -2.62% (inactive)
33 | CCn1nc(C)c(NC(=O)/C=C/c2ccc(OC)c(COc3ccc(Br)cc3)c2)c1C | 13.3% (inactive)
34 | CC1(C)CC2CC(C)(CN2c2ncnc3ccc(Br)cc23)C1 (configuration not stated) | -14.7% (inactive)
35 | CC1=NN(c2cccc(Cl)c2)C(=O)C12CC(C)=C(C)CS2 (configuration not stated) | -6.87% (inactive)
36 | COC(=O)c1ccc(NC(=O)CSc2nc(N)c(NC(=O)c3ccc(Br)o3)c(=O)[nH]2)cc1 | 10.1% (inactive)
37 | Cc1ccc2c(c1)C1CN(C)CCC1N2S(=O)(=O)c1ccc(Oc2ccc([N+](=O)[O-])cc2)cc1 (configuration not stated) | 60.9% (active)
38 | Cc1ccc(S(=O)(=O)N2CCN(C(=O)COC(=O)/C=C/c3cccc(Cl)c3)CC2)c(C)c1 | -10.6% (inactive)
39 | S=C(NCc1ccc2c(c1)OCO2)NCc1ccco1 | -2.47% (inactive)
40 | COc1ccc(/C=C/C(=O)OCC(=O)N2CCN(S(=O)(=O)c3ccc(C)cc3C)CC2)cc1OC | 19.8% (active)
41 | CCc1ccc(NC(=O)c2ccc(Cn3cc([N+](=O)[O-])cn3)cc2)cc1 | 4.46% (inactive)
42 | Nc1nonc1-n1nnc(C(=O)N/N=C/c2ccc(Cl)cc2)c1-c1ccc2c(c1)OCO2 | 32.2% (active)
43 | O=C(Nc1ccc(C(=O)NCc2ccccc2Cl)cc1)C1=CSCCO1 | -4.85% (inactive)
44 | Nc1nc(COC(=O)CCC(=O)c2ccc(Cl)cc2)nc(Nc2ccccc2)n1 | 21.6% (active)
45 | COc1ccccc1CC(=O)Nc1ccc(S(=O)(=O)N2CCCC2)cc1 | -8.89% (inactive)
46 | O=C(NNC(=O)c1ccc2ccccc2c1)c1ccc(Cl)cc1 | 4.76% (inactive)

Row | SMILES | activation
47 | O=S(=O)(Nc1ccc(OC(F)(F)F)cc1)c1cccc2nonc12 | 2.63% (inactive)
48 | Cc1csc(CN(C)C(=O)CC2C(=O)NCCN2CC(C)(C)C)n1 (configuration not stated) | -10.6% (inactive)
49 | CCOc1ccc(Cn2nnc(C(=O)Nc3ccc(OC)cc3OC)c2N)cc1 | 7.56% (inactive)
50 | Nc1ccc(C(=O)OCC(=O)NC2CCS(=O)(=O)C2)cc1[N+](=O)[O-] (configuration not stated) | -1.21% (inactive)
51 | COC(=O)c1ccc(C2C(Oc3ccccc3C)C(=O)N2CCc2ccc(OC)c(OC)c2)cc1 (configuration not stated) | -14.8% (inactive)
52 | Cc1ccccc1CC1(CO)CCCN(Cc2ccc3c(c2)OCCO3)C1 (configuration not stated) | -8.09% (inactive)
53 | C/C(=N\N)c1c(-c2ccccc2)c2cc(Br)ccc2[nH]c1=O | -5.15% (inactive)
54 | O=C(CN1C(=O)S/C(=C\c2ccccc2F)C1=O)NCCCn1ccnc1 | -4.31% (inactive)
55 | C[C@@H]1O[C@@H](OC[C@H]2O[C@@H](Oc3c(-c4ccc(O)cc4)oc4cc(O)cc(O)c4c3=O)[C@H](O)[C@@H](O)[C@@H]2O)[C@H](O)[C@H](O)[C@H]1O | -1.58% (inactive)
56 | CCOc1ccc2nc(N(CCN(C)C)C(=O)c3ccc4ccccc4c3)sc2c1 | 18.5% (active)
57 | COc1cccc(CN(C)CC(=O)Nc2sc3c(c2C#N)CCC3)c1 | -3.77% (inactive)
58 | COc1ccccc1N1CCN(C(=O)c2cc(=O)c3cc(C)cc(C)c3o2)CC1 | -12.4% (inactive)
59 | C=CCn1c2ccccc2c2nnc(SCc3[nH]c(=O)[nH]c3C(=O)CCCCC(=O)OCC)nc21 | -0.527% (inactive)
60 | CCOC(=O)Cc1csc(SCC(=O)NC(C)C23CC4CC(CC(C4)C2)C3)n1 (configuration not stated) | -21% (inactive)
61 | COc1cc(NS(=O)(=O)c2ccc(NC(=O)c3ccc([N+](=O)[O-])cc3)cc2)ncn1 | -0.999% (inactive)
62 | CN(Cc1cccs1)C(=O)Cc1c[nH]c2ccccc12 | 0.954% (inactive)
63 | CCOC(=O)c1cc(=O)c2ccc(OCc3ccccc3)cc2o1 | -2.05% (inactive)
64 | COc1ccc2c(CC(=O)Nc3nnc(C4CC4)s3)coc2c1 | -0.902% (inactive)
65 | COc1ccc(Cn2c(=S)[nH]c3cc(C(=O)NCCCN4CCOCC4)ccc3c2=O)cc1 | -7.8% (inactive)
66 | COC(=O)c1nc2n(n1)C(c1ccc([N+](=O)[O-])cc1)C(C(=O)Nc1ccc(Cl)cc1)=C(C)N2 (configuration not stated) | 34.5% (active)
67 | O=C(Cc1ccc(-n2c(=O)c3sccc3n(Cc3ccc(F)cc3)c2=O)cc1)NCc1ccco1 | 20.9% (active)
68 | O=C(c1cccc(N2CCCC2=O)c1)N1CCOCC1 | -2.25% (inactive)
69 | Cc1ccc(NC(=O)NC(=O)N(C2CCCCC2)S(=O)(=O)c2ccccc2)cc1 | -0.8% (inactive)

Row | SMILES | activation
70 | CC(C)CCNC(=O)c1ccc2c(Cl)c3c(nc2c1)CCC3 | -19.8% (inactive)
71 | CC(Sc1nc2cc(Cl)ccc2s1)C(=O)Nc1ccc2c(c1)OCO2 (configuration not stated) | -3.52% (inactive)
72 | NN=C(NN=Cc1ccccc1)c1ccccc1 | -14.8% (inactive)
73 | CC(=O)c1ccc(S(=O)(=O)N2CCC(Oc3ccc(-n4cnnn4)cc3)CC2)cc1 | 12.7% (inactive)
74 | COc1cccc(CNC(=O)c2cccnc2Sc2ccc(Cl)cc2)c1 | -12% (inactive)
75 | O=C(NN=CC=Cc1ccccc1)C(O)C(O)C(=O)NN=CC=Cc1ccccc1 (configuration not stated) | 2.15% (inactive)
76 | O=C(NCCCn1ccnc1)C1CCCN(S(=O)(=O)c2cc(Cl)ccc2Cl)C1 (configuration not stated) | -4.73% (inactive)
77 | O=C(c1ccc(NS(=O)(=O)c2ccc3[nH]c(=O)[nH]c3c2)cc1)N1CCCCC1 | -5.69% (inactive)
78 | CC(C)C(OC(=O)c1cccs1)C(=O)NC1CCCCC1 (configuration not stated) | 0.731% (inactive)
79 | COCCNC(=O)c1snc2ccc(Cl)cc12 | -8.32% (inactive)
80 | Fc1ccc(-c2ccc(CNCc3ccccn3)o2)cc1Cl | -10.2% (inactive)
81 | Cc1ccc(C)c(NC(=O)C(c2ccccc2)N2CCN(CC(=O)NC3CC3)CC2)c1 (configuration not stated) | -10.9% (inactive)
82 | Cc1ccc(/C=N/NC(=O)COc2ccccc2-c2ccccc2)cc1 | 2.13% (inactive)
83 | COc1ccc(CNC(=O)c2nnn(CC(=O)Nc3cc(C)cc(C)c3)c2N)cc1 | 48.3% (active)
84 | CC(=O)N1CSCC1C(=O)O (configuration not stated) | 0.385% (inactive)
85 | O=c1c(/C=N/O)coc2ccc(Cl)cc12 | -6.61% (inactive)
86 | CN(C)CCCN(C(=O)c1ccc(S(=O)(=O)N2CCCCCC2)cc1)c1nc2ccc(Br)cc2s1 | 41% (active)
87 | Cc1cccc(C)c1NC(=O)C1(C)c2cccc[n+]2CC(=O)N1Cc1cccs1 (configuration not stated) | -6.06% (inactive)
88 | COc1ccc(N2CCN(C(=O)[C@@H](NC(=O)c3cc(OC)cc(OC)c3)C(C)C)CC2)cc1 | -9.58% (inactive)
89 | CCn1c(/C=C/Nc2ccccc2)[n+](CC)c2ccc(C(=O)OCC(F)(F)F)cc21 | -11.5% (inactive)
90 | CC1CCC(N2CC(=O)N(Cc3ccc4c(c3)OCO4)C(c3ccc(F)cc3)C2=O)CC1 (configuration not stated) | -1.56% (inactive)
91 | O=C(NCc1ccc2c(c1)OCO2)c1cc([N+](=O)[O-])ccc1N1CCOCC1 | 5.71% (inactive)
92 | O=C(Nc1ccc2cn[nH]c2c1)c1ccc(S(=O)(=O)N2CCOCC2)cc1 | -7.23% (inactive)
